# From PubChem BioAssay (NCI)
# About 79,000 compounds went through this panel and 15% of them were active in at least one assay; those are over-represented in the sample as a whole. A number with no mark means an inactive call. Calls of active or inactive are those of the source. Rule as the data show it: active = growth inhibition above about 70%; inactive = the rest.
# Assays:
# [1] = NCI Yeast Anticancer Drug Screen. Data for the rad52 strain (AID 147);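 also: 0% = growth of vehicle-treated control cultures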; details: S. cerevisiae rad52 mutant growth inhibition, active compounds read high
# Summary of the method: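 Inhibition of yeast growth, referenced to vehicle controls, was the measured output for a strain with defective DNA damage repair.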
# [2] = NCI Yeast Anticancer Drug Screen. Data for the wt1 strain (AID 149);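 also: 0% = growth of vehicle-treated wt1 cultures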; details: S. cerevisiae wt1 strain (SPY 50644) growth inhibition, active compounds read high
# Summary of the method: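 wt1 yeast, compound-treated; % growth inhibition vs vehicle control.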
# [3] = NCI Yeast Anticancer Drug Screen. Data for the rad50EPP+ strain (AID 151);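 also: 0% = growth of vehicle-treated control cultures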; details: S. cerevisiae rad50 mutant strain, active compounds read high
# Summary of the method: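 Genetically defined yeast (rad50EPP+, DNA damage repair alteration) is grown with compound, and inhibition of growth is expressed relative to vehicle-treated controls.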
# [4] = NCI Yeast Anticancer Drug Screen. Data for the mgt1 strain (AID 153); details: S. cerevisiae mgt1 mutant growth inhibition, active compounds read high
# Summary of the method: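 In the mgt1 strain, test compounds were added and growth inhibition was determined relative to vehicle-treated controls.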
# [5] = NCI Yeast Anticancer Drug Screen. Data for the rad50 strain (AID 155);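 also: 0% = growth of vehicle-only cultures of the same strain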; details: S. cerevisiae rad50 strain growth inhibition, active compounds read high
# Summary of the method: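 Genetically altered yeast (DNA repair pathway); compound treatment; growth inhibition vs vehicle ctrl.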
# [6] = NCI Yeast Anticancer Drug Screen. Data for the mec2-1 strain (AID 157); details: S. cerevisiae mec2-1 strain, active compounds read high
# Summary of the method: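 Each compound was tested on mec2-1 yeast, a strain altered in DNA damage repair or cell cycle control. Growth inhibition is reported relative to vehicle.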
# [7] = NCI Yeast Anticancer Drug Screen. Data for the rad14 strain (AID 159);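 also: 0% = growth of vehicle-treated control cultures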; details: S. cerevisiae rad14 strain growth inhibition, active compounds read high
# Summary of the method: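 Test compounds were applied to a repair-deficient yeast strain. Its growth was then compared with that of cultures given vehicle alone, and inhibition was expressed relative to those controls.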
# [8] = NCI Yeast Anticancer Drug Screen. Data for the sgs1 mgt1 strain (AID 161);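 also: 0% = growth of cultures given vehicle only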; details: S. cerevisiae sgs1 mgt1 strain, active compounds read high
# Summary of the method: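 Inhibition of yeast growth, normalised to vehicle-treated controls, is reported for a strain bearing genetic alterations in DNA damage repair.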
# [9] = NCI Yeast Anticancer Drug Screen. Data for the CLN2oe strain (AID 163);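 also: 0% = growth of vehicle-only control cultures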; details: S. cerevisiae CLN2oe strain, active compounds read high
# Summary of the method: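 First, the altered yeast strain was treated with each compound; second, its growth was measured; finally, inhibition was derived by comparison with vehicle controls.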
# [10] = NCI Yeast Anticancer Drug Screen. Data for the cln2 rad14 strain (AID 165);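 also: 0% = growth equal to vehicle treated cultures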; details: S. cerevisiae cln2 rad14 strain, active compounds read high
# Summary of the method: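 Test compounds were added to cln2 rad14 yeast cultures; inhibition of growth was then determined by comparison with vehicle treatment.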
# [11] = NCI Yeast Anticancer Drug Screen. Data for the bub3 strain (AID 167); details: S. cerevisiae bub3 mutant strain, active compounds read high
# Summary of the method: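 Yeast carrying a defined mutation is treated with each compound, and growth is compared with that of vehicle-exposed cells to give inhibition.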
# [12] = NCI Yeast Anticancer Drug Screen. Data for the wt2 strain (AID 169);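 also: 0% = growth of vehicle-treated yeast cultures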; details: S. cerevisiae wt2 strain growth inhibition, active compounds read high
# Summary of the method: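 The panel's yeast strains carry defined changes in DNA repair or cell cycle genes. Each strain is grown with compound, and growth loss is scored relative to vehicle.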
# [13] = NCI Yeast Anticancer Drug Screen. Data for the mlh1 strain (AID 171);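 also: 0% = growth of vehicle-treated control cultures of the same strain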; details: S. cerevisiae mlh1 strain growth inhibition, active compounds read high
# Summary of the method: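 Inhibition values reflect reduced yeast growth in the presence of compound, referenced to vehicle controls, using a strain chosen for its alteration in DNA repair or cell cycle control.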
# [14] = NCI Yeast Anticancer Drug Screen. Data for the sgs1 strain (AID 173);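 also: 0% = growth of vehicle-only control cultures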; details: S. cerevisiae sgs1 mutant, active compounds read high
# Summary of the method: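 Vehicle-treated cultures served as reference for growth inhibition of a yeast strain altered in DNA damage repair or cell cycle control after compound exposure.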
# [15] = NCI Yeast Anticancer Drug Screen. Data for the mlh1 rad18 strain (AID 175); details: S. cerevisiae mlh1 rad18 strain growth inhibition, active compounds read high
# Summary of the method: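 Inhibition values reflect reduced growth of mutant yeast versus vehicle-treated controls following compound exposure; the mutations affect DNA damage repair.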
# [16] = NCI Yeast Anticancer Drug Screen. Data for the rad18 strain (AID 177); details: S. cerevisiae rad18 mutant growth inhibition, active compounds read high
# Summary of the method: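 Steps: expose repair-mutant yeast to compound; measure growth; express as inhibition relative to vehicle control.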
# [17] = at 5.0 µM (retest, dose inferred, filed as 0.5)
# [18] = at 50.0 µM (retest, dose inferred, filed as 5.0)
smiles,measurement,setting,value
O=C1c2cccc3cccc(c23)C(=O)N1O,growth inhibition,[1]; at 1.2 µM,-3%
same,growth inhibition,[1]; at 3.7 µM,3%
same,growth inhibition,[1]; at 11.0 µM,1%
same,growth inhibition,[1]; at 33.0 µM,24%
same,growth inhibition,[1]; at 100.0 µM,84% (active)
same,growth inhibition,[2]; at 1.2 µM,3%
same,growth inhibition,[2]; at 3.7 µM,-1%
same,growth inhibition,[2]; at 11.0 µM,7%
same,growth inhibition,[2]; at 33.0 µM,24%
same,growth inhibition,[2]; at 100.0 µM,86% (active)
same,growth inhibition,[3]; at 1.2 µM,-3%
same,growth inhibition,[3]; at 3.7 µM,-2%
same,growth inhibition,[3]; at 11.0 µM,-1%
same,growth inhibition,[3]; at 33.0 µM,28%
same,growth inhibition,[3]; at 100.0 µM,89% (active)
same,growth inhibition,[4]; at 1.2 µM,-8%
same,growth inhibition,[4]; at 3.7 µM,4%
same,growth inhibition,[4]; at 11.0 µM,23%
same,growth inhibition,[4]; at 33.0 µM,81% (active)
same,growth inhibition,[4]; at 100.0 µM,95% (active)
same,growth inhibition,[5]; at 1.2 µM,9%
same,growth inhibition,[5]; at 3.7 µM,13%
same,growth inhibition,[5]; [17],13%
same,growth inhibition,[5]; at 11.0 µM,13%
same,growth inhibition,[5]; at 33.0 µM,54%
same,growth inhibition,[5]; [18],99% (active)
same,growth inhibition,[5]; at 50.0 µM,84.4% (active)
same,growth inhibition,[5]; at 100.0 µM,89% (active)
same,growth inhibition,[6]; at 1.2 µM,5%
same,growth inhibition,[6]; at 3.7 µM,-5%
same,growth inhibition,[6]; [17],33%
same,growth inhibition,[6]; at 11.0 µM,4%
same,growth inhibition,[6]; at 33.0 µM,36%
same,growth inhibition,[6]; [18],98% (active)
same,growth inhibition,[6]; at 50.0 µM,87.3% (active)
same,growth inhibition,[6]; at 100.0 µM,94% (active)
same,growth inhibition,[7]; at 1.2 µM,16%
same,growth inhibition,[7]; at 3.7 µM,13%
same,growth inhibition,[7]; at 11.0 µM,46%
same,growth inhibition,[7]; at 33.0 µM,92% (active)
same,growth inhibition,[7]; at 100.0 µM,97% (active)
same,growth inhibition,[8]; [17],90% (active)
same,growth inhibition,[8]; [18],98% (active)
same,growth inhibition,[8]; at 50.0 µM,90.3% (active)
same,growth inhibition,[9]; at 1.2 µM,6%
same,growth inhibition,[9]; at 3.7 µM,8%
same,growth inhibition,[9]; at 11.0 µM,29%
same,growth inhibition,[9]; at 33.0 µM,92% (active)
same,growth inhibition,[9]; at 100.0 µM,99% (active)
same,growth inhibition,[10]; [17],71% (active)
same,growth inhibition,[10]; [18],98% (active)
same,growth inhibition,[10]; at 50.0 µM,47.1%
same,growth inhibition,[11]; at 1.2 µM,4%
same,growth inhibition,[11]; at 3.7 µM,18%
same,growth inhibition,[11]; [17],93% (active)
same,growth inhibition,[11]; at 11.0 µM,83% (active)
same,growth inhibition,[11]; at 33.0 µM,97% (active)
same,growth inhibition,[11]; [18],98% (active)
same,growth inhibition,[11]; at 50.0 µM,83.3% (active)
same,growth inhibition,[11]; at 100.0 µM,98% (active)
same,growth inhibition,[12]; at 1.2 µM,3%
same,growth inhibition,[12]; at 3.7 µM,17%
same,growth inhibition,[12]; at 11.0 µM,92% (active)
same,growth inhibition,[12]; at 33.0 µM,98% (active)
same,growth inhibition,[12]; at 100.0 µM,99% (active)
same,growth inhibition,[13]; at 1.2 µM,-11%
same,growth inhibition,[13]; at 3.7 µM,-10%
same,growth inhibition,[13]; at 11.0 µM,0%
same,growth inhibition,[13]; at 33.0 µM,57%
same,growth inhibition,[13]; at 100.0 µM,90% (active)
same,growth inhibition,[14]; at 1.2 µM,14%
same,growth inhibition,[14]; at 3.7 µM,8%
same,growth inhibition,[14]; at 11.0 µM,19%
same,growth inhibition,[14]; at 33.0 µM,67%
same,growth inhibition,[14]; at 100.0 µM,91% (active)
same,growth inhibition,[15]; [17],23%
same,growth inhibition,[15]; [18],99% (active)
same,growth inhibition,[15]; at 50.0 µM,86.4% (active)
same,growth inhibition,[16]; at 1.2 µM,6%
same,growth inhibition,[16]; at 3.7 µM,3%
same,growth inhibition,[16]; at 11.0 µM,13%
same,growth inhibition,[16]; at 33.0 µM,41%
same,growth inhibition,[16]; at 100.0 µM,81% (active)
CN(C)N=Nc1ccc(N(C)C)cc1,growth inhibition,[1]; at 1.2 µM,-1%
same,growth inhibition,[1]; at 3.7 µM,1%
same,growth inhibition,[1]; at 11.0 µM,4%
same,growth inhibition,[1]; at 33.0 µM,16%
same,growth inhibition,[1]; at 100.0 µM,53%
same,growth inhibition,[2]; at 1.2 µM,1%
same,growth inhibition,[2]; at 3.7 µM,-4%
same,growth inhibition,[2]; at 11.0 µM,-3%
same,growth inhibition,[2]; at 33.0 µM,-2%
same,growth inhibition,[2]; at 100.0 µM,5%
same,growth inhibition,[3]; at 1.2 µM,4%
same,growth inhibition,[3]; at 3.7 µM,8%
same,growth inhibition,[3]; at 11.0 µM,31%
same,growth inhibition,[3]; at 33.0 µM,53%
same,growth inhibition,[3]; at 100.0 µM,55%
same,growth inhibition,[4]; at 1.2 µM,-3%
same,growth inhibition,[4]; at 3.7 µM,-3%
same,growth inhibition,[4]; at 11.0 µM,-1%
same,growth inhibition,[4]; at 33.0 µM,19%
same,growth inhibition,[4]; at 100.0 µM,12%
same,growth inhibition,[5]; at 1.2 µM,1%
same,growth inhibition,[5]; at 3.7 µM,1%
same,growth inhibition,[5]; [17],-7%
same,growth inhibition,[5]; at 11.0 µM,3%
same,growth inhibition,[5]; at 33.0 µM,5%
same,growth inhibition,[5]; [18],27%
same,growth inhibition,[5]; at 50.0 µM,82.5% (active)
same,growth inhibition,[5]; at 100.0 µM,14%
same,growth inhibition,[6]; at 1.2 µM,2%
same,growth inhibition,[6]; at 3.7 µM,3%
same,growth inhibition,[6]; [17],-9%
same,growth inhibition,[6]; at 11.0 µM,3%
same,growth inhibition,[6]; at 33.0 µM,7%
same,growth inhibition,[6]; [18],-9%
same,growth inhibition,[6]; at 50.0 µM,16.4%
same,growth inhibition,[6]; at 100.0 µM,9%
same,growth inhibition,[7]; at 1.2 µM,-1%
same,growth inhibition,[7]; at 3.7 µM,0%
same,growth inhibition,[7]; at 11.0 µM,2%
same,growth inhibition,[7]; at 33.0 µM,3%
same,growth inhibition,[7]; at 100.0 µM,7%
same,growth inhibition,[8]; [17],2%
same,growth inhibition,[8]; [18],51%
same,growth inhibition,[8]; at 50.0 µM,20.9%
same,growth inhibition,[9]; at 1.2 µM,-2%
same,growth inhibition,[9]; at 3.7 µM,-5%
same,growth inhibition,[9]; at 11.0 µM,-2%
same,growth inhibition,[9]; at 33.0 µM,-2%
same,growth inhibition,[9]; at 100.0 µM,-1%
same,growth inhibition,[10]; [17],2%
same,growth inhibition,[10]; [18],8%
same,growth inhibition,[10]; at 50.0 µM,44.1%
same,growth inhibition,[11]; at 1.2 µM,0%
same,growth inhibition,[11]; at 3.7 µM,-3%
same,growth inhibition,[11]; [17],18%
same,growth inhibition,[11]; at 11.0 µM,-7%
same,growth inhibition,[11]; at 33.0 µM,-5%
same,growth inhibition,[11]; [18],33%
same,growth inhibition,[11]; at 50.0 µM,12.3%
same,growth inhibition,[11]; at 100.0 µM,3%
same,growth inhibition,[12]; at 1.2 µM,-1%
same,growth inhibition,[12]; at 3.7 µM,-1%
same,growth inhibition,[12]; at 11.0 µM,0%
same,growth inhibition,[12]; at 33.0 µM,2%
same,growth inhibition,[12]; at 100.0 µM,13%
same,growth inhibition,[13]; at 1.2 µM,-2%
same,growth inhibition,[13]; at 3.7 µM,-3%
same,growth inhibition,[13]; at 11.0 µM,1%
same,growth inhibition,[13]; at 33.0 µM,3%
same,growth inhibition,[13]; at 100.0 µM,10%
same,growth inhibition,[14]; at 1.2 µM,0%
same,growth inhibition,[14]; at 3.7 µM,4%
same,growth inhibition,[14]; at 11.0 µM,6%
same,growth inhibition,[14]; at 33.0 µM,15%
same,growth inhibition,[14]; at 100.0 µM,28%
same,growth inhibition,[15]; [17],23%
same,growth inhibition,[15]; [18],77% (active)
same,growth inhibition,[15]; at 50.0 µM,70.3% (active)
same,growth inhibition,[16]; at 1.2 µM,1%
same,growth inhibition,[16]; at 3.7 µM,1%
same,growth inhibition,[16]; at 11.0 µM,-15%
same,growth inhibition,[16]; at 33.0 µM,11%
same,growth inhibition,[16]; at 100.0 µM,29%
